# Screening data as filed in PubChem.
# This is a sample that favours compounds with a hit; in the whole collection about 2.4% have one here.
# D2 ag-1: human D2 receptor agonism in beta-arrestin assay; P14416; DiscoveRx PathHunter D2 beta-arrestin, luminescence, 90 min; 100% = 57 uM dopamine signal; activation, % (concentration not given with the values); hit rate 0.084% among 360,000; AID 624465; in the data active = activation above about 40%; inconclusive = between about 15% and that limit
# Target sequence (P14416 whole entry, looked up): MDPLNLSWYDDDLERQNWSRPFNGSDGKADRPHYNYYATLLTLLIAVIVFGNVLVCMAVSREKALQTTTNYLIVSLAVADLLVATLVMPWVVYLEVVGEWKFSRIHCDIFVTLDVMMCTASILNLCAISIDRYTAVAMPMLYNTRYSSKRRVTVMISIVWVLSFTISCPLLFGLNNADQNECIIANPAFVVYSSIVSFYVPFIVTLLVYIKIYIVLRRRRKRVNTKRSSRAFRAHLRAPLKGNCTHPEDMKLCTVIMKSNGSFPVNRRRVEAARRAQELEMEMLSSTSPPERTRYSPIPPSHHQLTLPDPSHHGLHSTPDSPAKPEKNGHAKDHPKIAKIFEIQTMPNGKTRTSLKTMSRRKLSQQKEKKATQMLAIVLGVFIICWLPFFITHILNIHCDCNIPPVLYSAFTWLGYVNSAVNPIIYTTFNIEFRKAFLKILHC
#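 Agonist mode: compounds alone added to overnight-plated D2 PathHunter cells for 90 min at 37 C, with 57 uM final dopamine (EC100) defining full response. Beta-arrestin recruitment detected by chemiluminescent reagent, read after 1 h at ambient temperature.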
# D2 PAM-1: potentiates the human D2 dopamine receptor allosterically. DiscoveRx D2 beta-arrestin cells, luminescence, 90 min; 100% = 57 uM dopamine signal. potentiation, % (concentration not given with the values). hit rate 0.23% among 360,000; in the data active = potentiation above about 50%; inconclusive = mostly about 30% to 49%
#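 PathHunter beta-arrestin assay in DiscoveRx D2 cells. Compounds were added with an EC20 of dopamine (50 nM final) for 90 min at 37 deg C. Luminescence was read 1 h after detection reagent, with 57 uM dopamine as the EC100 control.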
# D2 ag-2: agonists of human D2 dopamine receptor | AID 485358 | P14416 | HEK293 T-REx D2 cells, calcium flux agonist mode | activation, % at 2 µM | hit rate 0.53% among 340,000;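 active = activation over 3 SD above normal in the single-dose calcium agonist read, cut at about 30% in these data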; also: 0% is about no effect
#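 In this primary screen, compounds producing a positive calcium signal within 180 s of addition to tetracycline-induced, force-coupled HEK293 Trex D2 cells are flagged; cells are dye-loaded with a no-wash calcium kit beforehand.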
# D2 antagonist: antagonizes the human D2 dopamine receptor; HEK293 TREx D2 cells, calcium flux, dopamine EC80; hit rate 2% among 340,000; P14416; inhibition, % at 10 µM; in the data active = inhibition above about 30%; inactive = below that, where a call was filed; also: 0% is about no effect
#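 Cells plated overnight at 30 C with tetracycline; no-wash calcium dye, 30–90 min RT; 10 s baseline; compound pinned; 180 s read; EC80 dopamine added; another 180 s read.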
# D2 PAM-2: D2 dopamine receptor (human) potentiation. P14416. HEK293 T-REx D2, calcium flux, EC20 dopamine potentiation. potentiation, % at 10 µM. hit rate 0.34% among 340,000. AID 485347;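 active = potentiation over 3 SD above the plate norm, cut at about 30% in these data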; also: 0% is about no effect
#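 Using a no-wash calcium dye in inducible, force-coupled HEK293 Trex cells expressing D2, we tracked fluorescence each second for 180 s after compound, then for 180 s after EC20 dopamine to detect augmented signalling.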
# The depositor's hits bear a star; u = inconclusive; x = no result given.
SMILES,D2 ag-1,D2 PAM-1,D2 ag-2,D2 antagonist,D2 PAM-2
CCC(=O)N1CCc2cc(CNS(=O)(=O)c3c(C)cc(C)cc3C)ccc21,x,x,-1,x,15
O=C(c1ccccc1)N(Cc1ccco1)C1CCS(=O)(=O)C1 (stereo not given),-3,-9,4,37*,2
O=C(NC1CCCCC1)c1ccc(-n2cncn2)c([N+](=O)[O-])c1,0,-1,x,x,x
COc1cccc(/C=N/NC(=S)Nc2cccc(S(=O)(=O)N(C)C)c2)c1,-1,-5,2,1,-11
Cc1ccc(S(=O)(=O)N2CCC(c3ccncc3)CC2)c(C)c1,x,x,0,x,3
CC(CC(=O)N1CCN(C(=O)c2ccccc2)CC1)c1ccccc1 (stereo not given),1,-1,1,38*,-5
O=C(CCNC(=O)c1ccccc1)NC1CCCc2ccccc21 (stereo not given),2,0,x,-9,4
O=C(O)/C=C/C(=O)NCc1ccccc1,-1,19,-1,-12,-9
Oc1ccc(/C=N/N2CCCCC2)cc1O,44*,-11,x,x,-3
O=C(NCC(Cl)c1ccc2ccccc2c1)c1c(F)cccc1F (stereo not given),2,-13,0,69*,0
C/C(=N\N=C1/SC(CC(=O)O)C(=O)N1c1ccccc1)c1ccc(C)cc1 (stereo not given),-2,-6,-3,30*,-15
COc1ccccc1C1C(C(C)=O)=C(C)N=c2s/c(=C\c3cc(OC)c(OC)c(OC)c3)c(=O)n21 (stereo not given),2,16,1,3,32*
CN(C)S(=O)(=O)c1ccc(Cl)c(NC(=O)CN2CCC(Cc3ccccc3)CC2)c1,2,-26,-5,42*,-10
CCN1CCc2c(sc(NC(=O)Nc3ccc(Cl)c(Cl)c3)c2C(N)=O)C1,7,-16,109*,72*,-13
Cc1ccc(Nc2nnc(-c3ccc(C)c(S(=O)(=O)N4CCOCC4)c3)c3ccccc23)cc1,x,x,0,x,8
CCCn1cc(S(=O)(=O)c2ccccc2)c(=O)c2cc(OC)c(OC)cc21,-3,-7,0,1,39*
Cc1cc(C)cc(NC(=O)C2CCN(c3cnccn3)CC2)c1,-8,-5,-1,33*,-38
CCn1c(SCC(=O)NCc2ccc3c(c2)OCO3)nnc1-c1c[nH]c2ccccc12,1,-10,-1,0,34*
CCN(CC)C(=O)NC1CC2CCCC(C1)N2Cc1ccccc1 (stereo not given),3,-35,0,92*,-40
CC(C)(C)C(=O)/C=c1\s/c(=C\c2ccc(-c3ccc([N+](=O)[O-])cc3)o2)c(=O)n1CC(=O)NC(N)=O,4,4,206*,91*,-29
O=C(Nc1ccc(Oc2ccccc2)cc1)C1CCN(S(=O)(=O)c2ccccc2)CC1,x,x,-1,x,19
Nc1cc(-c2ccccc2)ccc1O,u,98*,0,8,3
CCOc1ccccc1OCCNC1CCCC1,-3,-17,1,62*,-51
O=C1c2cccc3c(O)ccc(c23)C(=O)N1Cc1ccccc1,8,17,101*,34*,-19
Cc1c(C(=O)CN2CCSCC2)c2ccccc2n1C,-2,-23,-2,4,-3
SMILES,D2 ag-1,D2 PAM-1,D2 ag-2,D2 antagonist,D2 PAM-2
Cc1sc2ncn(CC(=O)N3CCN(c4cccc(Cl)c4)CC3)c(=O)c2c1S(=O)(=O)N1CCC(C)CC1,x,x,0,x,-9
CCOC(=O)c1ccc(NC(=O)C2(S(=O)(=O)c3ccc(Cl)cc3)CC2)cc1,x,x,0,x,-9
O=c1cc(/C=C/c2ccccc2)oc2c1ccc1ccccc12,-7,-1,-1,10,-15
Cc1nnc(N/N=C/c2c(Cl)cccc2Cl)n1N,4,14,0,4,-4
COC(=O)c1[nH]c2ccc(Cl)cc2c1NC(=O)Oc1ccccc1,8,68*,0,-14,5
COc1ccccc1NC(=O)N1CCN(C)CC1,1,-4,1,-1,-11
COc1cccc2cc(C(=O)CC3(O)C(=O)N(Cc4ccccc4)c4ccccc43)c(=O)oc12 (stereo not given),-2,-1,0,5,40*
COc1ccc(S(=O)(=O)N2CCN(c3ccccc3)CC2)cc1OC,2,7,x,x,x
CC(=O)N1CCCc2cc(S(=O)(=O)NCc3ccc(N(C)C)cc3)ccc21,x,x,0,x,6
COc1cc(F)c(C2=CC(=O)C[C@H](c3ccc(Cl)cc3)C2)cc1F,-5,-11,1,35*,-7
Cc1nc2sc(C(=O)OCC(=O)N3c4ccccc4CC3C)c(C)c2c(=O)[nH]1 (stereo not given),-1,-1,5,52*,-7
Cc1ccc(OCC(=O)OC2=C(C(=O)c3ccccc3)N(C)S(=O)(=O)c3ccccc32)cc1,x,x,-1,x,9
CCS(=O)(=O)N1CC(=O)N(c2ccc(C)c(C)c2)C(C)(C(=O)NC2CCCCCC2)C1 (stereo not given),x,x,x,x,-11
CC(=O)Nc1ccc(NC(=O)c2ccc([N+](=O)[O-])cc2Cl)cc1,0,-2,3,16,-15
CC(C)Cn1cc(C(=O)N2CCN(c3cccc(Cl)c3)CC2)c2c3ccccc3n(C)c2c1=O,x,x,x,x,21
COC(=O)c1c(-c2cccs2)csc1NC(=O)c1ccc(C)cc1,x,x,2,x,14
COc1ccc(S(=O)(=O)N(CC(=O)NCCc2ccccc2)c2ccc(Cl)cc2)cc1,x,x,-2,x,23
Cc1ccc(C(=S)N2CCN(Cc3ccccc3)CC2)cc1,2,-11,-2,65*,-27
CCN1/C(=C/c2ccc3cc(C)ccc3[n+]2CC)Sc2ccccc21,0,-9,36*,5,10
CCOC(=O)c1ccc(CN(Cc2ccc(F)cc2)S(=O)(=O)c2ccc(F)c(C(=O)Nc3cc(Cl)ccc3OC)c2)cc1,x,x,0,x,18
CCCCn1c(NCc2cc(Cl)ccc2O)nc2ccccc21,x,x,-1,x,-7
CC(=O)Nc1ccc(N2Cc3ccccc3C2)cc1,7,52*,1,-2,1
COc1ccccc1C(=O)Nc1ccccc1C(=O)OCc1cc(=O)n2c(C)csc2n1,x,x,-1,x,-5
CCOc1ccc(CNC(=O)c2ccc3nc(Cc4ccc(OC)cc4)oc3c2)cc1OC,x,x,-1,x,13
CN=c1scc(-c2ccccc2F)n1/N=C/c1ccc(O)c(O)c1O,180*,173*,0,0,2
O=C(NCCc1cccs1)c1ccc(Cn2c(SCc3ccccc3)nc3cccnc32)cc1,x,x,-1,x,-16
COc1ccc(OCc2cc(C(=O)N(C)CC3CCCCO3)no2)c(Cl)c1 (stereo not given),-4,-14,-1,2,-5
c1ccc(CCNCCCOc2cccc3ccccc23)cc1,-7,-27,1,35*,1
